{
  "source": "PubChem BioAssay AID1851",
  "about": "(National Center for Advancing Translational Sciences (NCATS), 2009)",
  "note": "Where “and” joins values, the source holds several entries; their conditions need not be identical. Equal entries are not always repeated. Hit rate of the full screen: of about 16,000 compounds, about 2,600 (16%) were called active. Another 20% or so got no clear call; they are omitted. These entries were drawn from the full list. Values without a mark were called inactive. Calls come from the whole dose curve; as a rule, active = well fitted curve in the direction sought with a large enough effect; inconclusive = small, poorly fitted or top-dose-only effect, or effect the other way; inactive = no such curve, though single readings can be large or run the other way. Square brackets hold non-standard residues; d marks the D form. Peptide text beside a SMILES is read from it.",
  "data": [
    {"target": "Cytochrome P450 2D6 (Homo sapiens) (UniProt P10635)", "sequence (P10635 whole entry, looked up)": "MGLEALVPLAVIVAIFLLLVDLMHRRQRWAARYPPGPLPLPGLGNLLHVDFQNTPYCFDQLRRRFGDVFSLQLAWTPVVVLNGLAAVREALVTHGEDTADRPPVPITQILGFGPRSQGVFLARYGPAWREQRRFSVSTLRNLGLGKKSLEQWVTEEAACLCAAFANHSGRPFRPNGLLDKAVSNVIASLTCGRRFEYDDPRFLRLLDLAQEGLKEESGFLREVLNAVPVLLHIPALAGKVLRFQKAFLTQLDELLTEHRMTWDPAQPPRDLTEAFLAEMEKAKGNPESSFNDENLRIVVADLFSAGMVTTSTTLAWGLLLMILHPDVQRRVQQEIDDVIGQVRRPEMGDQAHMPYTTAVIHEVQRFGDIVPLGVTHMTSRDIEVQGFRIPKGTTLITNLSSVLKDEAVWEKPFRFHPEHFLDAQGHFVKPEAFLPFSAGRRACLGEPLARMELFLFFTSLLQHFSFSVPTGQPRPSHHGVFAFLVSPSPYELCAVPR", "test": "Cytochrome panel assay with activity outcomes; for activity, negative = inhibition: % is set by controls: 0 for no effect and ±100 for the full control effect", "details": "recombinant CYP, pro-luciferin dealkylation, luminescence, p450-cyp2d6; series mostly up to 57.1 µM", "values": [
      {"compound": "CC1(C)Cc2c(sc3c2C(=O)N(c2ccccc2)C2=NCCN23)CS1", "AC50": "inactive"},
      {"compound": "O=C(O)c1cc(=O)[nH]c(SCc2ccccc2)n1", "activity, negative = inhibition": "4.29% [at 11.4 µM]"},
      {"compound": "CNc1ccnc(-c2ccccc2C(F)(F)F)n1", "AC50": "inactive"},
      {"compound": "COc1ccc(-n2ccnc2SCC(=O)Nc2ccccc2)cc1", "AC50": "17.8 µM (active)"},
      {"compound": "Cc1ccc(-c2csc(C(C#N)=C3CCCC3)n2)cc1", "AC50": "inactive"},
      {"compound": "NC(=O)[C@H]1CC2(CC(c3cccc(NC(=O)c4ccccc4)c3)=NO2)CN1C(=O)[C@H]1CCC(=O)N1", "note": "(stereo partly drawn)", "AC50": "inactive"},
      {"compound": "C=CC1=C(C)C2=Cc3c(C=C)c(C)c4[n]3[Sn+2][n]3c(c(C)c(CCC(=O)O)c3=CC3=NC(=C4)C(C)=C3CCC(=O)O)=CC1=N2", "AC50": "1.26 µM (active)"},
      {"compound": "COc1cccc(Cn2c(=O)cnc3cnc(N(C)C)nc32)c1", "AC50": "inactive"},
      {"compound": "CC(CCc1ccccc1)NC(=O)C(=O)NCCO", "note": "(stereo not drawn)", "AC50": "inactive"},
      {"compound": "CO[C@H]1COC(=O)C/C=C\\[C@H](C)[C@@H](OC)COC(=O)[C@H](Cc2ccccc2)NC(=O)C/C=C\\[C@@H]1C", "activity, negative = inhibition": "-13.7% [at 11.4 µM]"},
      {"compound": "C[C@@H](CCc1ccccc1)NC[C@H](O)c1ccc(O)c(C(N)=O)c1", "AC50": "3.98 µM (active) and 2 µM (active)"},
      {"compound": "CCCC1(C(=O)OC)C=C2C(=C(c3ccccc3)C(=O)C2C)CN1", "note": "(stereo not drawn)", "AC50": "inactive"},
      {"compound": "Cc1cc2[nH]c(=O)c3ccccc3n2n1", "AC50": "inactive"},
      {"compound": "CCOc1ccc(N2CC(C(=O)NCc3cccc(C)c3)CC2=O)cc1", "note": "(stereo not drawn)", "AC50": "inactive"},
      {"compound": "Cc1cn(CC[C@H](N)C(=O)O)c(=O)[nH]c1=O", "activity, negative = inhibition": "-3.77% [at 11.4 µM]"},
      {"compound": "CC(C)=NNc1ncnc2nc[nH]c12", "activity, negative = inhibition": "12.8% [at 11.4 µM]"},
      {"compound": "CN1CCN(CCCNC(=O)C2CCN(c3nnc(-n4cccc4)s3)CC2)CC1", "AC50": "inactive"},
      {"compound": "CSCC[C@H](C=O)NC(=O)[C@H](CC(C)C)NC(=O)[C@H](CC(C)C)NC(C)=O", "note": "(Ac-Leu-Leu-[dM]-aldehyde)", "AC50": "inactive"},
      {"compound": "CC(C)C(=O)c1c(C(C)C)nn2ccccc12", "AC50": "0.0398 µM (active)"},
      {"compound": "CO[C@H]1C=CO[C@]2(C)Oc3c(C)c(O)c4c(O)c(c5c(c4c3C2=O)NC2(CCN(CC(C)C)CC2)N=5)=NC(=O)C(C)=CC=C[C@@H](C)[C@@H](O)[C@@H](C)[C@@H](O)[C@@H](C)[C@@H](OC(C)=O)[C@@H]1C", "activity, negative = inhibition": "-2.37% [at 25.6 µM]"},
      {"compound": "COC(=O)N1CCC2(CC1)CN(c1ccccc1)C2", "AC50": "inactive"},
      {"compound": "CCOc1ccc(/C=N/Nc2nc(N3CCCC3)nc(N3CCCC3)n2)cc1OC", "AC50": "inactive"},
      {"compound": "COc1ccc(NC(=O)NCCCN2CCCCC2C)cc1", "note": "(stereo not drawn)", "AC50": "1.58 µM (active)"},
      {"compound": "CC(C)N(CCNC(=O)C1CCC(=O)N1Cc1ccc(F)cc1)Cc1ccccc1", "note": "(stereo not drawn)", "AC50": "1.26 µM (active)"},
      {"compound": "CCOC(=O)c1[nH]c(C)c(C)c1C", "AC50": "inactive"},
      {"compound": "c1ccc2nc(-c3ccncc3)ccc2c1", "AC50": "15.8 µM (active)"},
      {"compound": "O=C(O)c1cc2cc(Cl)ccc2oc1=O", "AC50": "inactive"},
      {"compound": "O=S(=O)(O)C1CCNCC1", "AC50": "inactive"},
      {"compound": "c1ccc2cc(-c3csnn3)ccc2c1", "AC50": "inactive"},
      {"compound": "Cc1ccc(C2=Nc3ccccc3S[C@@H](c3cccc([N+](=O)[O-])c3)C2)cc1", "activity, negative = inhibition": "4.11% [at 11.4 µM]"},
      {"compound": "CCN(C(=O)Cn1c(=O)oc2ccccc21)c1cccc(C(F)(F)F)c1", "AC50": "inactive"},
      {"compound": "Nc1ccc(N(c2ccccc2)c2ccc(N)cc2)cc1", "AC50": "14.1 µM (active)"},
      {"compound": "COc1cccc2cc(C(=O)CC3(O)C(=O)N(Cc4ccccc4)c4ccccc43)c(=O)oc12", "note": "(stereo not drawn)", "AC50": "inactive"},
      {"compound": "O=C(NCc1ccco1)c1nc2c(nnn2Cc2cccc(Cl)c2)c(=O)[nH]1", "AC50": "inactive"},
      {"compound": "CCC(=O)N(C)/C=C1\\Sc2ccccc2C1=O", "AC50": "inactive"},
      {"compound": "CS(=O)(=O)c1ccc(/C=N\\NC(N)=S)cc1", "activity, negative = inhibition": "9.53% [at 11.4 µM]"},
      {"compound": "N#CC1(Nc2ccc(-c3ccc(NC4(C#N)CCCC4)cc3)cc2)CCCC1", "activity, negative = inhibition": "8.6% [at 11.4 µM]"},
      {"compound": "NCCSC[C@H](N)C(=O)O", "activity, negative = inhibition": "-2.62% [at 11.4 µM]"},
      {"compound": "CCN(CC)S(=O)(=O)c1cc(C(=O)Nc2ccccc2C(=O)O)ccc1OC", "AC50": "inactive"},
      {"compound": "Cc1cc(=O)c2cc(Cl)ccc2[nH]1", "AC50": "inactive"},
      {"compound": "CC(C)CC(C(=O)OCC(=O)Nc1ncc(Cl)cc1Cl)N1C(=O)c2ccccc2C1=O", "note": "(stereo not drawn)", "AC50": "25.1 µM (active)"},
      {"compound": "Cn1c(=O)c(-c2ccccc2)nc2cnc(N3CCOCC3)nc21", "AC50": "inactive"},
      {"compound": "CSc1ccccc1NC(=O)CSCc1ccc(C)cc1", "AC50": "14.1 µM (active)"},
      {"compound": "COc1cc(C2C(=O)N(C3CCCC3)CC(=O)N2Cc2ccco2)ccc1OC(C)C", "note": "(stereo not drawn)", "AC50": "inactive"},
      {"compound": "COc1cc(C2C(C#N)=C(N)OC3=C2C(=O)CCC3)c([N+](=O)[O-])cc1OC", "note": "(stereo not drawn)", "AC50": "inactive"},
      {"compound": "Fc1cccc(CSc2ncnc3c2ncn3[C@H]2CCCS2)c1", "activity, negative = inhibition": "8.45% [at 11.4 µM]"},
      {"compound": "CCCCC[C@H](CC(=O)NO)C(=O)N[C@@H](C(=O)N1CCC[C@H]1CO)C(C)C", "AC50": "inactive"},
      {"compound": "CCOC(=O)N/N=C/c1ccccc1F", "AC50": "inactive"}
    ]}
  ]
}
